# Out of some 38,000 compounds screened, about 1,200 (3.2%) showed an effect of 50% or more. The median lay at about -58%. This excerpt belongs to a sample that is enriched for strong results.
# Tested on: Plasmodium falciparum
# Test: Calibr Malaria Delayed Death Assay SOP
# Format: functional, organism-based
# Parameters: scale not given: in the data most compounds retested in dose-response had high values
# Conditions: concentration 4.99e-06 (unit not given; other assays of the set use mol/L)
row,Compound,Percent Effect [%]
1,CC(C)C(=O)N1CCC2(CN(CC3CCCC3)C2)C1.O=C(O)C(F)(F)F,-72.67
2,Cc1ccnc(OC[C@]23COC[C@H]2CN(C(=O)C2=CCCCC2)C3)n1,-29.48
3,CN1[C@H](Cn2cncn2)C[C@@H]2CN(Cc3ccsc3)CC[C@@H]21.O=C(O)C(F)(F)F.O=C(O)C(F)(F)F,35.13
4,CSCC(=O)N(C)Cc1ccccc1,-13.25
5,O=C(c1ccco1)N1CC(S(=O)(=O)c2ccc(Cl)cc2)C1,-88.3
6,CCc1cccc(N2CCC(NC(=O)c3ccco3)CC2)c1,59.23
7,NC(=O)CCN(CC(=O)NCc1ccccn1)c1ccc(F)cc1,-98.56
8,Clc1cccc2c3c([nH]c12)CCN(Cc1cc2n(n1)CCNC2)C3,78.46
9,O=C(NCc1ccco1)c1cc(N2CC[C@@H](O)C2)ccn1,-225.7
10,COCC1COCCC12CCN(Cc1cccs1)CC2.O=C(O)C(F)(F)F (centres undefined),-9.919
11,CCCC(=O)N1CCC(N2CC[C@@](O)(CCOC)[C@H](C)C2)CC1,-32.76
12,CCNC(=O)C1CCCN(C(=O)Nc2ccc3c(c2)CCCN3C)C1 (centres undefined),9.496
13,CN(C)CCNCC1COCc2c(-c3ccnn3C)nnn2C1 (centres undefined),-61.69
14,NC(=O)c1ccccc1NC(=O)CCN1CCN(CCO)CC1,-1.535
15,Cc1ncsc1CNC(=O)NCC1(c2ccc3c(c2)OCO3)CC1,-37.92
16,Fc1ccc(OCCCN2CCCC(Cn3cncn3)C2)cc1 (centres undefined),-24.19
17,COCCN(C/C=C/c1ccccc1)Cc1ccccn1,20.8
18,CN(C)c1ccc(CNC2(c3ccc(F)cc3)CCOCC2)cc1F,25.79
19,CN(Cc1ccccc1)c1ncccc1CNC1CN2CCC1CC2 (centres undefined),62.39
20,CN(Cc1ccccc1)CC1CC2(CO1)CN(c1nncs1)C2 (centres undefined),-3.819
21,Cc1nc(C)c(C)c(N2CCC(O)(c3ccc(F)cc3)CC2)n1,-9.23
22,CC(C)NC(=O)c1noc2c1CN(Cc1cnn(C)c1)CC2,-77.7
23,O=C(Nc1ccc(-n2cccn2)cc1)N1CCC(O)C1 (centres undefined),-73.59
24,CCn1cnnc1CNC(=O)NC(C)c1ccc(Cl)s1 (centres undefined),-29.19

row,Compound,Percent Effect [%]
1,COc1cccc(CNCc2ccc(F)c(Cl)c2)c1O,79.38
2,CCN(CC)CCNS(=O)(=O)c1cccc(CSC)c1,83.08
3,Cc1ccsc1CN(CCN(C)C)C(=O)c1ccccc1C#N,59.93
4,COc1cc(N2CC[C@H](O)[C@@H]2Cc2ccccc2)ncn1,-143.1
5,COc1ncc(CN(CCN(C)C)Cc2ccc(C)s2)cn1,-3.016
6,Cc1ccccc1C1(C(=O)NCCN2CCCC2)CCOCC1,-7.598
7,CO[C@@H]1CC[C@H]2[C@H]1OCCN2Cc1ccccn1.O=C(O)C(F)(F)F.O=C(O)C(F)(F)F,-69.16
8,CNC(=O)c1cnc2c(C)csc2c1,-145.8
9,CC(C)c1nc(C2CCCN(c3nccc(C(F)(F)F)n3)C2)no1 (centres undefined),-82.41
10,Cc1cc(C)cc(OCCN(C)C(=O)NC(C)c2nncn2C)c1 (centres undefined),-106.2
11,O=C(O)C(F)(F)F.O=C(O)C(F)(F)F.c1cnc(NC[C@H]2OC[C@@H]3CCN(Cc4ccsc4)C[C@@H]32)nc1,-30.65
12,CC1CN(CC(=O)NC2CCCC2)CCN1c1ccc2nncn2n1 (centres undefined),-5
13,Cc1ncccc1CNCC1CCN(CC(O)c2ccccc2)CC1 (centres undefined),29.35
14,CCn1ncnc1C(C)Nc1cc(C)c2ccc(SC)cc2n1 (centres undefined),-98.68
15,CCCc1cc(CNC(=O)Cc2cc(C)no2)on1,-176
16,CC(C)C(=O)N1CCC2(CCN2CC2CC2)C1.O=C(O)C(F)(F)F (centres undefined),-79.93
17,Cc1nc(CCN)cc(N2CCOc3ccc(Cl)cc3C2)n1,34.3
18,CC(=O)N1CCc2c(nc(N(C)C)nc2NCCCn2ccnc2C)C1,-154.1
19,COCCOCC(=O)Nc1ccccc1F,-49.03
20,O=C(CCN1CCCC1c1cccc2c1OCCO2)N1CCCCC1 (centres undefined),72.46
21,Cc1cc(C)n(-c2cncc(NCCC(=O)NC(C)C)n2)n1,-25.6
22,Fc1cnc(N2CC[C@@H](N3CCOCC3)[C@@H]2Cc2ccccc2)nc1,-55.08
23,Cc1cc(CN2CCC(CNS(=O)(=O)c3ccccc3F)CC2)c(C)o1,78.36
24,CC(C)OCCN1CCN(c2ccc(Cl)cn2)CC1,-78.08

row,Compound,Percent Effect [%]
1,COc1cc(CCC(=O)NCC2CC2)ccc1OCC(F)(F)F,-33.72
2,COc1ccc(C(C(=O)O)N(C)CCN2CCCC2)c(C)c1 (centres undefined),-56.58
3,O=C(C1CCOCC1)N1CC[C@@H](N2CCOCC2)[C@@H]1Cc1ccccc1,3.107
4,COC(=O)CNCC1(O)CCCN(Cc2cccc(F)c2F)C1=O (centres undefined),-57.14
5,Cc1ccsc1CN(CCCN(C)C)Cc1ccccn1,76.79
6,O=C(NS(=O)(=O)c1ccc(Cl)cc1F)c1cccc2c1OCCO2,-91.83
7,O=C(NCCn1cccc1)c1c(O)cc(F)cc1F,-181.2
8,CC(C)c1nc(N2CCC(N3CCCCCC3)CC2)c2cnn(C)c2n1,50.67
9,CC(C)Oc1ncnc2c1CCN(Cc1ccc(F)cc1)CC2.O=C(O)C(F)(F)F,69.87
10,Cc1nnc(NC(=O)CN2CCCC(Cn3cncn3)C2)s1 (centres undefined),-101.2
11,Cn1cc(CN2CCS(=O)(=O)C(C)(C)C2)cn1,-18.08
12,CCc1n[nH]c(C2CN(C(=O)c3ccc(NC4CC4)nc3)CCO2)n1 (centres undefined),-51.88
13,CCS(=O)(=O)c1ccc(N2CCC(NC(C)=O)CC2)cc1,-87.36
14,CN(Cc1ccco1)C[C@H]1OC[C@@H]2CCN(Cc3nccs3)C[C@@H]21,9.527
15,O=C(CCc1cscn1)N1CCCC(c2ccn[nH]2)C1 (centres undefined),-83.54
16,Cc1cccnc1[C@H](C)Nc1nc(-c2cccnc2)nc2c1CNC2,77.9
17,CNC(=O)C(C)S(=O)(=O)Cc1csc(-c2cccs2)n1 (centres undefined),-44.96
18,CCOC[C@@H]1CC[C@H]2[C@H](CCN2C(=O)c2ccncc2F)O1,-16.41
19,Cc1ccc2c(n1)N(CCn1cccn1)CCN(S(C)(=O)=O)C2.O=C(O)C(F)(F)F,-106
20,C[C@]1(O)CN(CC(=O)N2CCCC2)CC[C@@H]1Oc1cccc(F)c1,21.38
21,Cc1nn(Cn2ccc(C(=O)N3CCCC(C)C3)n2)c(C)c1Cl (centres undefined),-15.8
22,COCC(C)NC(=O)CN1CCC(CO)CC1 (centres undefined),-50.48
23,CC(C)(C)n1cc(C2=CCN(CCNC(=O)c3ccccc3)CC2)cn1,15.76
24,CNS(=O)(=O)c1cccc(C(C)NCc2cccc(OC)c2)c1 (centres undefined),-0.2291

row,Compound,Percent Effect [%]
1,N#Cc1cccc(CS(=O)(=O)NCC(O)Cc2ccccc2)c1 (centres undefined),-10.83
2,O=C(NCC1(O)CCSC1)c1cccc(-n2cccn2)c1 (centres undefined),-128.5
3,CCCN(CCC)C(=O)c1cnn(C)c1C,-133.3
4,CC(=O)N(C)Cc1cccc(NC(=O)c2cnn(C)c2C)c1,-25.31
5,Cc1cc(N(Cc2cccs2)C2CC2)n2nc(C(F)(F)F)nc2n1,65.64
6,CS(=O)(=O)N1C[C@H]2CCC[C@@]2(COc2ccccn2)C1.O=C(O)C(F)(F)F,2.668
7,OCCN(CCO)Cc1ccc(Br)c2cccnc12,-31.32
8,O=C(c1ccc2c(c1)COC2)N1CCCN(Cc2cscn2)CC1,-90.53
9,CSCCN1C(=O)CC(C)(c2ccc(Br)cc2)C1=O (centres undefined),-78.64
10,COc1cc(CNCCn2ccnc2)cc2c1OCO2.Cl,-91.54
11,Cc1ccccc1C(=O)N1CCO[C@H]2[C@H](OCCN(C)C)CC[C@@H]21.O=C(O)C(F)(F)F,-35.41
12,CCC(CO)N(CC=C(C)C)Cc1ccsc1 (centres undefined),20.66
13,CNC(=O)c1cn(C)c(-c2nc3cc(NC(C)=O)ccc3n2C)c1OC,-25.75
14,Cc1ccc(CN(C)C(=O)c2ccc(NC3CC3)nc2)o1,-155.8
15,Cl.NC(=O)N1CC2(CCNCC2)c2cc(Cl)ccc21,-64.91
16,CCC(CO)N(Cc1ccsc1)Cc1cccc(O)c1 (centres undefined),67.4
17,CSc1ncn(-c2nc(NC3CC3)nc(N(C)C)n2)n1,-74.3
18,CC(Nc1cccc(F)c1C#N)c1cccc(S(N)(=O)=O)c1 (centres undefined),-56.47
19,COCCCC1CCN([C@@H]2c3ccccc3C3(CCNCC3)[C@H]2O)CC1,36.42
20,Cc1nnc(N2CC[C@H](OCC3CC3)[C@@H](Cc3ccccc3)C2)s1.O=C(O)C(F)(F)F,-5.425
21,CC(C)(C)n1cc(C2=CCN(CCN3CCCCCC3)CC2)cn1,70.18
22,CCCn1nc2c(cc1=O)CN(Cc1nc(CCOC)no1)CC2,60.93

# Reference: ChEMBL document CHEMBL3988442, “University of Dundee, Small-Polar-MMV Screening Library” (2021)
